Compound activity deposited in PubChem by National Center for Advancing Translational Sciences (NCATS).
NPC1 promoter act – activators of NPC1 promoter | Huh7 NPC1 promoter luciferase reporter, 24 h | Potency, µM (top dose mostly 9.22 µM), for the others: top-dose activation, most hits filed as activators | 320,000 compounds, 2.4% hits | AID 485313; also: % of control where 0% means no effect; nearly all actives have a fitted effect of over 60% in size
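Luminescence from an NPC1 promoter-driven luciferase reporter in stably transfected Huh7 cells was measured after 24 h compound treatment at 37 °C, followed by 10 min ambient incubation with luciferase detection reagent.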
ELG1 genotox – inducers of genotoxicity in HEK293T ELG1-luciferase cells. HEK293T ELG1-luciferase reporter, luminescence, 16 h. Potency, µM (top dose mostly 46 µM), for inactives: top-dose activity change, positive = activation, usual class: activators. 330,000 compounds, 1.3% hits; also: % of control where 0% means no effect; nearly all actives have a fitted effect of over 60% in size
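HEK293T cells expressing luciferase-tagged ELG1 were exposed to compound or DMSO vehicle for 16 hr at 37 °C and 5% CO2. Luciferase activity was then measured with ONE-Glo after 30 min at room temperature.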
KinaseGlo FLuc – counter-screen: inhibitors of Kinase-Glo firefly luciferase; Potency, µM (top dose mostly 38.3 µM), for inactives: at the top dose activity change, negative = inhibition, most hits filed as inhibitors; Kinase-Glo luciferase, ATP luminescence, 8 min; Q27757; 200,000 compounds, 0.28% hits; also: % is scaled to controls: 0 for no effect and ±100 for the full control effect; nearly all actives have a fitted effect of over 60% in size
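Kinase-Glo luciferase light output from ATP and luciferin was measured with 10 uM ATP, within the enzyme's linear range. Buffer: 50 mM imidazole pH 7.2, 50 mM KCl, 7 mM MgCl2, 0.01% Tween 20, 0.05% BSA; luminescence read after 8 min at ambient temperature.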
SMN2 splice up – enhancers of SMN2 splice variant expression. HEK293 SMN2-luciferase splicing reporter, luminescence, 30-36 h. 210,000 compounds, 2.8% hits. Potency, µM (doses to about 46.1 µM), inactives show top-dose activity change, positive = activation, usual class: activators; also: % of control where 0% means no effect; nearly all actives have a fitted effect of over 55% in size
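qHTS luciferase splicing reporter: luminescence rises when SMN2 exon 7 is included in transfected HEK293 cells. Compound exposure lasted 30-36 h at 37C, with 4.5 mM final sodium butyrate as control, followed by a ONE-Glo read.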
FLuc counter – inhibits or activates purified firefly luciferase, miR-21 counter-screen; P08659; purified FLuc, Km substrates, luminescence inhibition; Potency, µM (series often up to 57.5 µM), for the others: top-dose activity change, negative = inhibition, most hits filed as inhibitors; 360,000 compounds, 6.9% hits; AID 588342;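 also: plate controls were vehicle for no effect and reference inhibitor for full effect; nearly all actives have a fitted effect of over 55% in size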
Target sequence (P08659 whole entry, looked up): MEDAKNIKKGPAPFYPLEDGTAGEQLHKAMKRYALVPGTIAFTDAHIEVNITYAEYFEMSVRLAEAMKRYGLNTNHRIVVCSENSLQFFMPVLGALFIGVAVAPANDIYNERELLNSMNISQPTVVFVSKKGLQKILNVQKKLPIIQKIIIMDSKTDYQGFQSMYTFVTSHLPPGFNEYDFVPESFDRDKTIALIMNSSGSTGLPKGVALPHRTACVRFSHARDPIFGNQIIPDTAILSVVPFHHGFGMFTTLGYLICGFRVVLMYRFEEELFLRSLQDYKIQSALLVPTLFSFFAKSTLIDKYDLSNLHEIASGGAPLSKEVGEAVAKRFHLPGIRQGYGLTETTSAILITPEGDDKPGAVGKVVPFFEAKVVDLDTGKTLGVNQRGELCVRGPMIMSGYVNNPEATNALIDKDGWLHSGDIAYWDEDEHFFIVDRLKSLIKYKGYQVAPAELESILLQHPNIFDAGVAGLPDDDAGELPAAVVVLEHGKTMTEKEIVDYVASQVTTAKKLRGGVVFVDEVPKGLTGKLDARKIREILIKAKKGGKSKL
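Purified P. pyralis luciferase (10nM final) with 10uM D-luciferin and 10uM ATP (Km levels) in 50mM Tris acetate pH 7.5, 10mM Mg acetate, 0.01% Tween-20, 0.05% BSA; qHTS 6-point titration, ~60 µM downward; luminescence read.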
Rab9 promoter act – Rab9 promoter activation | Huh7 Rab9 promoter-luciferase reporter, luminescence, 24 h | Potency, µM (doses to about 9.22 µM), without a hit: at the top dose activation, negative = inhibition, most hits filed as activators | 320,000 compounds, 2.8% hits | AID 485297; also: % of control where 0% means no effect; nearly all actives have a fitted effect of over 60% in size
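Cells were plated at 1500 per well in reduced-serum medium with 10% FBS and left 2 h. Compound in DMSO was then added for 24 h at 37 °C. Reporter signal was read by luminescence after 10 min with luciferase detection reagent.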
* = called active by the depositor; [ ] = remark or other dose. The list is not random: actives were taken first. Their share in the collection is about 7.4%. Calls follow the shape of the dose curve; as a rule, active = well fitted curve in the direction sought with a large enough effect; inconclusive = small, poorly fitted or top-dose-only effect, or another doubt; inactive = no such curve, though single readings can be large; an effect the other way counts as inactive or inconclusive. Potency is read from the fitted curve at half-maximal effect.

For CCc1nnc(NC(=O)c2ccc3ccccc3n2)s1 the results were NPC1 promoter act inconclusive, ELG1 genotox -15%, KinaseGlo FLuc inconclusive, SMN2 splice up 2.8µM*, FLuc counter 13µM* and Rab9 promoter act 2.5µM*.
For O=C(Nc1ccccc1OC(F)F)c1cccc(S(=O)(=O)N2CCCC2)c1 the results were NPC1 promoter act 6%, ELG1 genotox -1%, FLuc counter 1% and Rab9 promoter act 0%.
For COCCCn1c(SCC(=O)OC2CCCCC2)nnc1-c1ccco1 the results were NPC1 promoter act 1%, ELG1 genotox -2%, KinaseGlo FLuc -3%, SMN2 splice up -2%, FLuc counter 12µM* and Rab9 promoter act 3%.
Cc1noc(C)c1S(=O)(=O)N1CCCC1C(=O)O (stereo not given) was read as NPC1 promoter act 2%, ELG1 genotox 0%, FLuc counter -1% and Rab9 promoter act 0%.
Screening Cc1cc(C(=O)Nc2cccc(O)c2)c(C)o1 returned NPC1 promoter act 7%, ELG1 genotox inconclusive, KinaseGlo FLuc -5%, SMN2 splice up 23%, FLuc counter inconclusive and Rab9 promoter act -3%.
CCC(CC)C(=O)NCCc1cc2cc(C)c(C)cc2[nH]c1=O was read as NPC1 promoter act -5%, ELG1 genotox -9%, KinaseGlo FLuc 2%, SMN2 splice up 15%, FLuc counter 0% and Rab9 promoter act -4%.
`Cn1cc(/C=N\NC(=O)c2cccs2)c2ccccc21` gave NPC1 promoter act inconclusive, ELG1 genotox 11µM*, KinaseGlo FLuc -3%, SMN2 splice up 14µM*, FLuc counter inconclusive and Rab9 promoter act 2.2µM*.
`CCN(CC)CCNC(=O)c1ccc(NC(=O)c2c(C)nn(-c3ccc(F)cc3)c2Cl)cc1` gave NPC1 promoter act 0%, ELG1 genotox 3%, FLuc counter -3% and Rab9 promoter act 1%.
For CCc1ccc(/C=c2\s/c(=C\C(=O)C(C)(C)C)[nH]c2=O)cc1 the results were NPC1 promoter act 12%, ELG1 genotox -13%, KinaseGlo FLuc -2%, SMN2 splice up 10%, FLuc counter inconclusive and Rab9 promoter act -4%.
Screening Cc1ccc(Nc2nc(/N=C/N(C)C)n[nH]2)cc1C returned NPC1 promoter act inconclusive, ELG1 genotox 6%, KinaseGlo FLuc -2%, SMN2 splice up inconclusive, FLuc counter 24µM* and Rab9 promoter act inconclusive.
Screening Cc1sc(NC(=S)NC(=O)c2cccs2)nc1-c1ccc(C(C)C)cc1 returned NPC1 promoter act 2%, ELG1 genotox 0%, KinaseGlo FLuc 5%, SMN2 splice up -1%, FLuc counter 4% and Rab9 promoter act 8%.
`CN(CC(=O)Nc1ccc(F)cc1)C(=O)COC(=O)c1cccc(N(C)C)c1` gave NPC1 promoter act 2.2µM*, ELG1 genotox inconclusive, FLuc counter inconclusive and Rab9 promoter act 1.4µM*.
`CCCCOc1ccc(-c2ncc(C(=O)O)c(C)n2)cc1` gave NPC1 promoter act 0.5µM*, ELG1 genotox 12%, KinaseGlo FLuc -6%, SMN2 splice up 14µM*, FLuc counter 2.4µM* and Rab9 promoter act 0.56µM*.
COc1ccc(CNC(=O)CN2C(=O)CSc3ccc(S(=O)(=O)N4CCCC4)cc32)cc1 was read as FLuc counter 1%.
For CCOc1cc(/C=N/O)ccc1OCc1ccc(C)cc1 the results were NPC1 promoter act 0%, ELG1 genotox inconclusive, KinaseGlo FLuc -2%, SMN2 splice up 25%, FLuc counter inconclusive and Rab9 promoter act 18%.
O=C(N/N=C/c1ccsc1)c1cc(-c2cccs2)nc2ccccc12 was read as NPC1 promoter act -12%, ELG1 genotox -4%, KinaseGlo FLuc -4%, SMN2 splice up inconclusive, FLuc counter 9.5µM* and Rab9 promoter act -5%.
O=C(c1cc(-c2ccco2)nc2ccccc12)N1CCN(c2ccc(F)cc2)CC1 was read as NPC1 promoter act -1%, ELG1 genotox -8%, KinaseGlo FLuc 0%, SMN2 splice up 5%, FLuc counter 19µM* and Rab9 promoter act 9%.
Screening COc1ccc2nc(C)cc(N/N=C/c3cccc(OC)c3O)c2c1 returned NPC1 promoter act -4%, ELG1 genotox 5%, FLuc counter 17µM* and Rab9 promoter act 0%.
Cc1onc(-c2ccccc2Cl)c1C(=O)N1CCN(C(=O)c2ccco2)CC1 was read as NPC1 promoter act 0%, ELG1 genotox -6%, KinaseGlo FLuc 0%, SMN2 splice up 10%, FLuc counter 4% and Rab9 promoter act -2%.
`Cc1cn2c(=O)cc(COC(=O)c3cccc(NC(=O)c4ccc(C(C)(C)C)cc4)c3)nc2s1` gave FLuc counter 0.76µM*.
`CC1CCCC(NC(=O)c2ccc3c(c2)OCCO3)C1C` (stereo not given) gave NPC1 promoter act 4µM*, ELG1 genotox inconclusive, FLuc counter 13µM* and Rab9 promoter act 1.6µM*.
For COc1ccc(OC)c(NC(=O)c2ccc(NC(C)=O)cc2)c1 the results were NPC1 promoter act -2%, ELG1 genotox 0%, KinaseGlo FLuc 0%, FLuc counter -9% and Rab9 promoter act -2%.
For COc1ccc2cc(-c3cc(C(=O)OCC(=O)Nc4c(C)n(C)n(-c5ccccc5)c4=O)c4ccccc4n3)ccc2c1 the results were NPC1 promoter act inconclusive, ELG1 genotox 2%, KinaseGlo FLuc -5%, SMN2 splice up 2µM*, FLuc counter 0.13µM* and Rab9 promoter act inconclusive.
For COc1ccccc1NC(=O)C1=C(C)Nc2nc(SCc3ccccc3C)nn2C1CC(C)C (stereo not given) the results were SMN2 splice up -9% and FLuc counter 3%.
Screening CCCC(=O)Nc1sc(C)c(-c2ccc(OC)cc2)c1C#N returned NPC1 promoter act -1%, ELG1 genotox -3%, KinaseGlo FLuc 0%, SMN2 splice up -4%, FLuc counter 0% and Rab9 promoter act -2%.
Cc1c(Br)c(C(=O)N2CCc3ccccc32)nn1C was read as NPC1 promoter act 30%, ELG1 genotox inconclusive, KinaseGlo FLuc -10%, SMN2 splice up inconclusive, FLuc counter 21µM* and Rab9 promoter act inconclusive.
For CC(Oc1ccc2c(c1)oc(=O)c1ccccc12)C(=O)NCCN1CCOCC1 (stereo not given) the results were NPC1 promoter act -4%, ELG1 genotox 0%, FLuc counter 4% and Rab9 promoter act -5%.
Screening Cc1ccc(-c2noc(CNC(=O)COc3ccccc3C)n2)cc1 returned NPC1 promoter act 2%, ELG1 genotox 0%, FLuc counter 1% and Rab9 promoter act 0%.
